Source: the supplement of paper PMC10849652
Of roughly 8,800 targets only a part is listed; those with a hit were picked by preference. About 0.5% of all pairs of compound and target were hits.

What was measured:
Assay in all cases: log2 fold change, soluble protein after heating vs DMSO (PISA); higher = thermal stabilisation; K562 lysate, 10 uM; active = over 0.2 and 3.5 SD of the protein, either way, in both replicates (recomputed)
[1] = compound: CS(=O)(=O)CCNCc1ccc(-c2ccc3ncnc(Nc4ccc(OCc5cccc(F)c5)c(Cl)c4)c3c2)o1 [lapatinib]
Outline: (§1)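 To prepare the extract, K562 pellets were dounce-homogenised in PBS pH 7.4 with 1 mM MgCl2, giving crude material at 1 mg/mL protein. This was treated with 10 μM compound for 30 min, then heated in aliquots for 3 min over 48°C-58°C before pooling and addition of NP-40 to 0.5% at 4°C. Centrifugation at 21,000xg for 90 min left soluble protein in the supernatant, which TMTpro 16plex LC-MS/MS quantified with equalised channel sums. Results are log-two fold changes in thermal stability compared with solvent controls, from duplicates.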

[2] = compound: CS(=O)(=O)N1CCN(Cc2cc3nc(-c4cccc5[nH]ncc45)nc(N4CCOCC4)c3s2)CC1 [pictilisib]
Outline: as §1

[3] = compound: C[C@@H](Oc1cc(-c2cnn(C3CCNCC3)c2)cnc1N)c1c(Cl)ccc(F)c1Cl [crizotinib]
Outline: as §1

[4] = compound: C[C@H](C1=CC=C(C=C1)C(=O)NC2=C3C=CNC3=NC=C2)N
Outline: as §1

[5] = compound: C[C@H](Nc1ncnc2nc[nH]c12)c1cc2cccc(Cl)c2c(=O)n1-c1ccccc1 [duvelisib]
Outline: as §1

[6] = compound: Cc1cc(Nc2cc(CN3CCOCC3)c3nc(C)c(Cc4ccc(Cl)cc4F)n3n2)n[nH]1 [gandotinib]
Outline: as §1

[7] = compound: Cc1cc(Nc2cc(N3CCN(C)CC3)nc(Sc3ccc(NC(=O)C4CC4)cc3)n2)n[nH]1 [tozasertib]
Outline: as §1

[8] = compound: Cc1ccc(-n2nc(C(C)(C)C)cc2NC(=O)Nc2ccc(OCCN3CCOCC3)c3ccccc23)cc1 [doramapimod]
Outline: as §1

[9] = compound: Cc1ccc(NC(=O)c2ccc(CN3CC[C@H](N(C)C)C3)c(C(F)(F)F)c2)cc1Nc1nccc(-c2cncnc2)n1 [bafetinib]
Outline: as §1

[10] = compound: Cc1cccc(CC(=O)N2CCc3c2ccc(-c2cn(C)c4ncnc(N)c24)c3F)n1
Outline: as §1

[11] = compound: Cc1cn(-c2cc(NC(=O)c3ccc(C)c(Nc4nccc(-c5cccnc5)n4)c3)cc(C(F)(F)F)c2)cn1 [nilotinib]
Outline: as §1

[12] = compound: Cc1nc(Nc2n[nH]c3c2CN(C(=O)N[C@H](CN(C)C)c2ccccc2)C3(C)C)c2sccc2n1
Outline: as §1

[13] = compound: Cc1nc(Nc2ncc(C(=O)Nc3c(C)cccc3Cl)s2)cc(N2CCN(CCO)CC2)n1 [dasatinib]
Outline: as §1

[14] = compound: Cc1ncc(-c2ccnc(Nc3ccc(S(C)(=O)=O)cc3)n2)n1C(C)C
Outline: as §1

[15] = compound: Cn1cc(-c2ccc3c(c2)CCN3C(=O)Cc2cccc(C(F)(F)F)c2)c2c(N)ncnc21
Outline: as §1

[16] = compound: Cn1cc(CNCC2CCN(c3ncc(C(=O)NO)cn3)CC2)c2ccccc21 [quisinostat]
Outline: as §1

[17] = compound: Cn1cncc1[C@@](N)(c1ccc(Cl)cc1)c1ccc2c(c1)c(-c1cccc(Cl)c1)cc(=O)n2C [tipifarnib]
Outline: as §1

[18] = compound: NC(=O)Nc1cc(-c2cccc(F)c2)sc1C(=O)N[C@H]1CCCNC1
Outline: as §1

[19] = compound: NC(=O)c1cnc(N[C@@H]2CCCC[C@@H]2N)nc1Nc1cccc(-n2nccn2)c1
Outline: as §1

[20] = compound: NC1(c2ccc(-c3nc4ccn5c(=O)[nH]nc5c4cc3-c3ccccc3)cc2)CCC1
Outline: as §1

Measured: log2 fold change

ECI2 (UniProt O75521)
Chain of UniProt O75521 (O75521 whole entry, looked up): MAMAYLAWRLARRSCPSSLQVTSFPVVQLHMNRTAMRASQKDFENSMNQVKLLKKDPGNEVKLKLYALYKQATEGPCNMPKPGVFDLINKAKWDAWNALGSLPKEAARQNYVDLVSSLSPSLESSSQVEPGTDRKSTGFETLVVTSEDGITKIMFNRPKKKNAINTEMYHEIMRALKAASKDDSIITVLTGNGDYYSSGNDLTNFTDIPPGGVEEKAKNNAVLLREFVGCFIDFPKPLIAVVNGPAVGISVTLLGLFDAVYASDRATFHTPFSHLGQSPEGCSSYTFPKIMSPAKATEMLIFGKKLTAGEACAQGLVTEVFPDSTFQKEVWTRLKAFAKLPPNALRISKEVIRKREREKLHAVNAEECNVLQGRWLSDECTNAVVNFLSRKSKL
inactive: [1] -0.022 | [2] -0.017 | [3] 0.032 | [4] -0.002 | [5] 0.004 | [6] -0.009 | [7] 0.03 | [8] 0.007 | [9] -0.002 | [10] 0.042 | [11] 0.085 | [12] -0.013 | [13] 0.029 | [14] 0.017 | [15] -0.01 | [16] 0.023 | [17] -0.071 | [18] -0.027 | [19] -0.019 | [20] -0.022

FECH isoform 2 (UniProt P22830)
Chain of UniProt P22830 (P22830 whole entry, looked up): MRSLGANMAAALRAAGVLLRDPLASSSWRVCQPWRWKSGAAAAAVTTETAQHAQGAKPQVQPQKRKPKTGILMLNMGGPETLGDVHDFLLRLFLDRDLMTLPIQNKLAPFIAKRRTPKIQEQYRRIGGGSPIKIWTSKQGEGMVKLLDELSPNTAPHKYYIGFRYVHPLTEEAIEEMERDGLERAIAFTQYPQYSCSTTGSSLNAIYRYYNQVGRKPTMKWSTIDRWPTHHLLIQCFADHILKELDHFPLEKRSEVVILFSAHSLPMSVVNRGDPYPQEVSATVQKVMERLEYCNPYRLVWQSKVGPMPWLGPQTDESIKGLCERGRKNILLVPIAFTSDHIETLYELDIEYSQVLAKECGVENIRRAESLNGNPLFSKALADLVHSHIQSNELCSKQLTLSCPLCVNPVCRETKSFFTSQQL
inactive: [1] -0.099 | [2] 0.64 | [3] 0.027 | [4] -0.12 | [5] -0.022 | [6] 0.418 | [7] 0 | [8] -0.015 | [9] 0.557 | [10] -0.036 | [11] 0.796 | [12] 0 | [13] 0.353 | [14] 0.364 | [15] 0.009 | [16] 0.333 | [17] -0.007 | [18] -0.013 | [19] 0.139 | [20] 0.053

GCLM (UniProt P48507)
Chain of UniProt P48507 (P48507 whole entry, looked up): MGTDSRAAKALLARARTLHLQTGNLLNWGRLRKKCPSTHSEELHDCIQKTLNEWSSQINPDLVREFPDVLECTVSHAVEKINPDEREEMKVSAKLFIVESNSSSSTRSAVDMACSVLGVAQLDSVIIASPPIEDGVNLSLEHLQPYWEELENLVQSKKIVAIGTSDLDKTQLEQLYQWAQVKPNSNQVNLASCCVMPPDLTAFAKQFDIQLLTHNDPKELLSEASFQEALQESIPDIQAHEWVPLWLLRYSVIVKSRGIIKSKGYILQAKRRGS
inactive: [1] -0.006 | [2] -0.013 | [3] 0.018 | [4] -0.009 | [5] 0.016 | [6] -0.004 | [7] -0.017 | [8] 0.001 | [9] 0.003 | [10] -0.03 | [11] -0.03 | [12] 0.016 | [13] -0.033 | [14] 0.013 | [15] 0.027 | [16] 0.016 | [17] 0.007 | [18] 0 | [19] -0.005 | [20] -0.005

FAM118B (UniProt Q9BPY3)
Chain of UniProt Q9BPY3 (Q9BPY3 whole entry, looked up): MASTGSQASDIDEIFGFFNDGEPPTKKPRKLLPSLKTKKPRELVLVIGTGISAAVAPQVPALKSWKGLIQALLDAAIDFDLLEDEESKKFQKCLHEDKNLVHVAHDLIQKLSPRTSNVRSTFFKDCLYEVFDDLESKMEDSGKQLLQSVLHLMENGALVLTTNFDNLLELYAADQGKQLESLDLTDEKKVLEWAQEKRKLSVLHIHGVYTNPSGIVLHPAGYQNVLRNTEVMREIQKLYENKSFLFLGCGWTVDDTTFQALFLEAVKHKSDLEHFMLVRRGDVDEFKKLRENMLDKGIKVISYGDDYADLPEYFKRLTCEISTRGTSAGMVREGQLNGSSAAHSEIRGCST
inactive: [1] 0.022 | [2] -0.013 | [3] -0.093 | [4] -0.022 | [5] 0.045 | [6] -0.044 | [7] -0.008 | [8] 0.048 | [9] 0.008 | [10] 0.037 | [11] -0.018 | [12] 0.002 | [13] -0.039 | [14] -0.009 | [15] -0.008 | [16] -0.06 | [17] -0.015 | [18] 0.021 | [19] 0.032 | [20] -0.007

FAM118A (UniProt Q9NWS6)
Chain of UniProt Q9NWS6 (Q9NWS6 whole entry, looked up): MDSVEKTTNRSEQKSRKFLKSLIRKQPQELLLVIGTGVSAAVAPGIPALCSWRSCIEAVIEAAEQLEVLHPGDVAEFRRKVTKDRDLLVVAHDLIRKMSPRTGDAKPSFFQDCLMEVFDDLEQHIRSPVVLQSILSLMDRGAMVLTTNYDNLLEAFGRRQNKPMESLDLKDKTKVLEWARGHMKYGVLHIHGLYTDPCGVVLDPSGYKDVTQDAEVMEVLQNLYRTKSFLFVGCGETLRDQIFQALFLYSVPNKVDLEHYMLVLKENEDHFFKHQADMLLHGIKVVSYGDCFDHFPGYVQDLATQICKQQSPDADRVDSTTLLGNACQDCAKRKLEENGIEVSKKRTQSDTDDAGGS
inactive: [1] 0.02 | [2] -0.006 | [3] -0.054 | [4] -0.09 | [5] 0.019 | [6] 0.002 | [7] -0.016 | [8] -0.013 | [9] -0.059 | [10] 0.118 | [11] -0.017 | [12] -0.03 | [13] -0.043 | [14] -0.003 | [15] -0.082 | [16] -0.103 | [17] 0.016 | [18] 0.013 | [19] 0.003 | [20] -0.023

ENSA isoform 3 (UniProt O43768)
Chain of UniProt O43768 (O43768 whole entry, looked up): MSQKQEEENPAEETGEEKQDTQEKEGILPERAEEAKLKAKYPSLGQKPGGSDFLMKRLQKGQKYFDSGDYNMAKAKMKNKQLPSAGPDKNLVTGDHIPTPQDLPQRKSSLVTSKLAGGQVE
inactive: [1] 0.021 | [2] 0.02 | [3] 0.058 | [4] 0.103 | [5] 0.049 | [6] -0.042 | [7] -0.027 | [8] -0.068 | [9] 0.058 | [10] -0.103 | [11] -0.022 | [12] -0.011 | [13] 0.07 | [14] 0.013 | [15] -0.002 | [16] 0.051 | [17] -0.002 | [18] -0.025 | [19] -0.029 | [20] 0.021

DSN1 (UniProt Q9H410)
Chain of UniProt Q9H410 (Q9H410 whole entry, looked up): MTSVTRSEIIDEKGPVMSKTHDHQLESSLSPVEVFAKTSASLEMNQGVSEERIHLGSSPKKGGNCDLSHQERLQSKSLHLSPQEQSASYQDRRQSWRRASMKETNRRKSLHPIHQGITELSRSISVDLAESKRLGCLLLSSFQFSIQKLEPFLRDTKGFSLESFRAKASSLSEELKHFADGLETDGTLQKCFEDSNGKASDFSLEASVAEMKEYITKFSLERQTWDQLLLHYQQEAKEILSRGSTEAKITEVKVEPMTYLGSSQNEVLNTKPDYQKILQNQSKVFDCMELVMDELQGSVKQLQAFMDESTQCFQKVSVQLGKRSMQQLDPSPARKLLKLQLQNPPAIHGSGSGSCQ
inactive: [1] 0.009 | [2] -0.027 | [3] -0.016 | [4] -0.051 | [5] 0.004 | [6] 0.008 | [7] 0.015 | [8] -0.037 | [9] -0.026 | [10] 0.021 | [11] -0.006 | [12] 0.023 | [13] -0.022 | [14] 0.001 | [15] 0.011 | [16] -0.015 | [17] -0.015 | [18] 0.05 | [19] 0.014 | [20] 0.031

GCDH (UniProt Q92947)
Chain of UniProt Q92947 (Q92947 whole entry, looked up): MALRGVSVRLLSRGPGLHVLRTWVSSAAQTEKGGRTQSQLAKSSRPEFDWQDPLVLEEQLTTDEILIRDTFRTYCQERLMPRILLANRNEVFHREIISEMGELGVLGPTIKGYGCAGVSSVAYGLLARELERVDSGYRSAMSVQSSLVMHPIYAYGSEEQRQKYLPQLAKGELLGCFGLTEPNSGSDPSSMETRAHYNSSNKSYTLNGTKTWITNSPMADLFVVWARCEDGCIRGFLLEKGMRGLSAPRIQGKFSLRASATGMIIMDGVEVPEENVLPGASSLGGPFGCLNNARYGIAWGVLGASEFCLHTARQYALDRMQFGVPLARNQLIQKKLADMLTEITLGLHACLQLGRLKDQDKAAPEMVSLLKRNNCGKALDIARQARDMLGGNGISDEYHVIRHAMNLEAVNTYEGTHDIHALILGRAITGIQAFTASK
inactive: [1] 0.016 | [2] 0.012 | [3] -0.017 | [4] 0.013 | [5] 0.19 | [6] -0.005 | [7] 0.007 | [8] -0.026 | [9] 0.047 | [10] -0.004 | [11] -0.018 | [12] -0.129 | [13] 0.024 | [14] -0.033 | [15] -0.022 | [16] -0.05 | [17] -0.018 | [18] -0.07 | [19] -0.021 | [20] -0.044
